Screening results: PubChem, National Center for Advancing Translational Sciences (NCATS)
GLP1R cytotox = cytotoxic in the GLP-1 receptor inverse agonist counter-screen; HEK293 cAMP-luciferase reporter cells, luminescence, 24 h; Potency, µM (highest dose often 38.3 µM), for inactives: top-dose activity change, negative = inhibition, usual class: inhibitors; 0.13% of 410,000 active;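 also: loss of luciferase light is scored as toxicity; % is scaled to controls: 0 for no effect and ±100 for the full control effect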
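Luminescence readout: signal drop marks cytotoxicity. Plated cells grew 12 h at 37 °C, 5% CO2, received 23 nL compound for 24 h, then got luciferase reagent, read after 12 min at RT.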
GLP-1R inv ag = inverse agonists of human GLP-1 receptor | HEK293 GLP-1R CRE-luciferase, luminescence, 24 h; GLP-1R form is constitutively active | 1.6% of 410,000 active | P43220 | Potency, µM (doses to about 38.3 µM), without a hit: at the top dose activity change, negative = inhibition, hits mostly inhibitors; also: % is scaled to controls: 0 for no effect and ±100 for the full control effect; nearly all actives have a fitted effect of over 55% in size
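HEK293 cells stably co-expressing a cAMP-responsive luciferase reporter and constitutively active GLP-1R were seeded, incubated 12 h, then exposed to compounds for 24 h at 37 C. Luminescence was read 12 min after detection reagent; inverse agonists lower signal.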
RGS4 inhibitor = human RGS4 inhibition; P49798; Transcreener GDP fluorescence polarization, RGS4-accelerated GTP hydrolysis; Potency, µM (doses to about 114 µM), for the others: at the highest dose activity change, negative = inhibition, usual class: inhibitors; 0.039% of 390,000 active; also: % is scaled to controls: 0 for no effect and ±100 for the full control effect; nearly all actives have a fitted effect of over 75% in size
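MLSMR compounds (23 nl, pin-transferred) preincubated 10 min at room temperature with a 500nM (2x) first reagent, then RGS4 at 900nM (2x) plus Transcreener GDP mix added; fluorescence polarization (620/688 nm) read before and after 90 min at 30 °C.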
GLP-1R agonist = agonists of human GLP-1 receptor. P43220. Potency, µM (highest dose often 45.6 µM), without a hit: at the top dose activation, most hits filed as activators. HEK293 GLP-1R CRE-luciferase, luminescence, 4-6 h; cells express a hypersensitive GLP-1R form. 0.007% of 380,000 active; also: % of control where 0% means no effect
PTHR1 ag = PTHR1 (human) receptor agonism | Potency, µM (highest dose often 115 µM), inactives show at the highest dose activation, most hits filed as activators | HEK293 GP2 PTHR1 cells, GloSensor cAMP luminescence, 1 h | 0.075% of 410,000 active; also: nearly all actives have a fitted effect of over 55% in size
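HEK-293-derived GP2 cells expressing PTHR1 and a GloSensor cAMP reporter, 3,000/well, plated overnight, given luciferin plus IBMX (each 0.5 mM as added) for 1 h at 37 °C, then compound for 1 h at 37 °C. Luminescence was read after 15 min at room temperature.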
GCN5L2 inh = GCN5L2 (KAT2A) acetyltransferase inhibition; Q92830; GCN5L2 HAT assay, ThioGlo1 CoA-SH fluorescence; Potency, µM (doses to about 58.9 µM), without a hit: top-dose activity change, negative = inhibition, most hits filed as inhibitors; 0.21% of 390,000 active; also: % is scaled to controls: 0 for no effect and ±100 for the full control effect
Target sequence (Q92830 whole entry, looked up): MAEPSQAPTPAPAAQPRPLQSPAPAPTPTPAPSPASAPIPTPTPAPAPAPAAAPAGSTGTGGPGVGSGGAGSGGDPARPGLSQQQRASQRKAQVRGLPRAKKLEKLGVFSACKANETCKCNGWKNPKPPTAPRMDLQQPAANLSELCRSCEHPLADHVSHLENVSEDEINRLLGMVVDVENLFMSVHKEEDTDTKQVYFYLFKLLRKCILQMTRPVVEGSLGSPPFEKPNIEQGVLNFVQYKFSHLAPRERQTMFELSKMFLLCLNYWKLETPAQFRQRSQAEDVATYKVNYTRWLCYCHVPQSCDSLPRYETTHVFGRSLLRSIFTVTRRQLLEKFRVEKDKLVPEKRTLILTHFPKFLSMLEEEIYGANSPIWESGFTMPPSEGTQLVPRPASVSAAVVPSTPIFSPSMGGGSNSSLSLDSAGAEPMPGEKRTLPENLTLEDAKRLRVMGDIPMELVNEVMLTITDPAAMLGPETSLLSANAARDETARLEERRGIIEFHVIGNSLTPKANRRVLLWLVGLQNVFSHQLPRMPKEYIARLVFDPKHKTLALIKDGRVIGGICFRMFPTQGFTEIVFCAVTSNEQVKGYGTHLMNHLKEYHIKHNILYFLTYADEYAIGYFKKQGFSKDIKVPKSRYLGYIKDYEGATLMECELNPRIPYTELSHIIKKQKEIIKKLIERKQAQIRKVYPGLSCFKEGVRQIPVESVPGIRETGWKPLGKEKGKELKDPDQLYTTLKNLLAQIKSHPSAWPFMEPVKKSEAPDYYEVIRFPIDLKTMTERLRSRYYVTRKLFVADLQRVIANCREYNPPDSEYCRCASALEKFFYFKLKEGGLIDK
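Preincubate 20nM GCN5L2 with compound 15 min, RT → add 50uM ThioGlo1 + 75uM H3(1-25) + 70uM acetyl-CoA → read fluorescence 0 and 20 min. Primary qHTS; fluorescent artifacts likely.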
The depositor's hits bear a star; [ ] = remark or other dose. Compounds with a hit are over-represented: about 1.8% of the library has one in this group of screens. Calls follow the shape of the dose curve; as a rule, active = well fitted curve in the direction sought with a large enough effect; inconclusive = small, poorly fitted or top-dose-only effect, or another doubt; inactive = no such curve, though single readings can be large; an effect the other way counts as inactive or inconclusive. Potency is read from the fitted curve at half-maximal effect.

Screening CCC1=C[C@@H]2CN(C1)Cc1c([nH]c3ccccc13)[C@@](C(=O)OC)(c1cc3c(cc1OC)N(C)[C@@H]1[C@@](O)(C(=O)OC)[C@H](OC(C)=O)[C@]4(CC)C=CCN5CC[C@]31[C@@H]54)C2 returned GLP-1R agonist 0% and GCN5L2 inh -7%.
Screening COc1ccc(-c2noc(CCC(=O)NCC3CCN(Cc4cccc(C)c4)CC3)n2)cc1 returned GLP1R cytotox -29%, GLP-1R inv ag 11µM*, RGS4 inhibitor -2%[11.4 µM], GLP-1R agonist 3%, PTHR1 ag -8% and GCN5L2 inh -5%.
For COc1ccc(CN(C)C[C@@H]2OCc3cnnn3CCCC(=O)N([C@H](C)CO)C[C@H]2C)cc1 the results were GLP1R cytotox -1%, GLP-1R inv ag 6%, GLP-1R agonist -3% and PTHR1 ag -31%.
C=CCNC(=S)Nc1sc2c(c1C(=O)OCC)CCN(C(=O)OCC)C2 was read as GLP1R cytotox -8%, GLP-1R inv ag 5%, RGS4 inhibitor 8%, GLP-1R agonist 6% and PTHR1 ag -8%[57.5 µM].
`CCCNCc1cc(Br)ccc1OCC(=O)NCCc1ccccc1` gave GLP1R cytotox inconclusive, GLP-1R inv ag -70%, RGS4 inhibitor -43%, GLP-1R agonist -5%, PTHR1 ag inactive and GCN5L2 inh -2%.
For O=C(Cn1ncc2c3ccccc3n(Cc3ccc(F)cc3)c2c1=O)N1CCN(c2ncccn2)CC1 the results were GLP1R cytotox -14%, GLP-1R inv ag 13µM*, RGS4 inhibitor 4%, GLP-1R agonist 0%, PTHR1 ag -9% and GCN5L2 inh -8%.
Cc1ccc(S(=O)(=O)N2CCCCC2)cc1C(=O)OC(C)C(=O)NCC1CCCCC1 (stereo not given) was read as GLP1R cytotox -4%, GLP-1R inv ag 7.1µM*, RGS4 inhibitor 1%, GLP-1R agonist 6%, PTHR1 ag -43% and GCN5L2 inh -2%.
CCOC(=O)c1ccc(-c2c(-c3ccccc3OC)sc3ccc(OC)cc23)cc1F was read as GLP1R cytotox 17%, GLP-1R inv ag 11µM*, RGS4 inhibitor -1%, GLP-1R agonist -2%, PTHR1 ag 1% and GCN5L2 inh -12%.
For C[C@@H](CO)NC(=O)c1nc[nH]c1C(=O)N[C@H](C)c1ccccc1 the results were GLP1R cytotox -12%, GLP-1R inv ag 7%, GLP-1R agonist -1% and PTHR1 ag inactive.
O=[N+]([O-])c1ccc(/C=N/N=C/c2ccc([N+](=O)[O-])o2)o1 was read as GLP1R cytotox 10µM*, GLP-1R inv ag inconclusive, RGS4 inhibitor 12%, GLP-1R agonist 14%, PTHR1 ag -39% and GCN5L2 inh -8%.
Screening N#CC1=C(N)NC(SCc2ccccc2)=C(C#N)C12CCCC2 returned GLP1R cytotox -5%, GLP-1R inv ag -8%, RGS4 inhibitor inconclusive, GLP-1R agonist 9%, PTHR1 ag -15% and GCN5L2 inh -10%.
`O=C(Nc1nc(-c2cccs2)cs1)c1cccc(S(=O)(=O)N2CCCCCC2)c1` gave GLP1R cytotox 2%, GLP-1R inv ag 5.6µM*, RGS4 inhibitor 11%, GLP-1R agonist -4%, PTHR1 ag -29% and GCN5L2 inh -6%.
`O=S(=O)(Nc1cccc(-c2ccc(N3CCCCC3)nn2)c1)c1cccc(F)c1` gave GLP1R cytotox 1%, GLP-1R inv ag inconclusive, RGS4 inhibitor -10%, PTHR1 ag -25% and GCN5L2 inh -24%.
